Our source for the Potency values is PubChem BioAssay AID2677 (National Center for Advancing Translational Sciences (NCATS), 2010).

Some of the results follow. Records with an inconclusive call do not appear. Active and inactive are the calls of the source. Calls come from the whole dose curve; as a rule, active = well fitted inhibition curve with a large enough effect; inconclusive = small, poorly fitted or top-dose-only effect; inactive = no such curve, though single readings can be large or run the other way.

Chain of Lysine-specific demethylase 4E (Homo sapiens) (B2RXH2 1-337 limits assumed): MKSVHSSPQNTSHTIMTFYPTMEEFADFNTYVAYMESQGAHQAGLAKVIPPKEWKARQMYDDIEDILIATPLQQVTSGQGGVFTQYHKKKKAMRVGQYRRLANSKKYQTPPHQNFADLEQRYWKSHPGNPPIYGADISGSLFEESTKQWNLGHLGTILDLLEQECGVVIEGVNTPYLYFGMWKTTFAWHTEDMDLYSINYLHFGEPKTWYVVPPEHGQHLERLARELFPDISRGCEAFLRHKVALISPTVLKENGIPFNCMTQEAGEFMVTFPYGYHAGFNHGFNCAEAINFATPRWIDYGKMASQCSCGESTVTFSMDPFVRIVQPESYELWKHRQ

This assay has as its target Lysine-specific demethylase 4E (Homo sapiens) (UniProt B2RXH2). The experiment in a line: Confirmation qHTS Assay for Inhibitors of Human Jumonji Domain Containing 2E (JMJD2E). The note with it: Recombinant JMJD2E, FDH-coupled NADH fluorescence (FDH is formaldehyde dehydrogenase). From the text: The fine interplay among methylation states of several lysine residues on the tails of histone proteins is a major determinant of the transcriptional state of the associated DNA coding regions and is commonly referred to as the histone code. Histone lysine demethylases catalyze the removal of methyl groups from methylated lysine sidechains on histones H3 and H4, thus antagonizing the reactions catalyzed by histone lysine methyltransferases. […] In search for novel inhibitors of JMJD2E demethylase, a member of the largest set of histone demethylases belonging to the Fe(II) and 2-oxoglutarate oxygenase (2OG) superfamily, we performed a quantitative high-throughput screen (Inglese 2006) by using an assay which utilizes a trimethylated peptide substrate corresponding to a fragment of histone H3 (sequence ARKme3STGGK) with detection of the formaldehyde co-product in real time by a formaldehyde dehydrogenase (FDH) coupled reaction. FDH catalyzes oxidation of formaldehyde to formic acid with the concomitant reduction of the non-fluorescent beta-nicotinamide adenine dinucleotide hydrate (NAD+) cofactor to the fluorescent NADH co-product. References: Inglese, J., Auld, D., Jadhav, A., Johnson, R., Simeonov, A., Yasgar, A., Zheng, W. and Austin, C. Proc Natl Acad Sci USA 2006, 103, 11473-11478. N. R. Rose, S. S. Ng, J. Mecinovic, B. M. Lienard, S. H. Bello, Z. Sun, M. A. McDonough, U. Oppermann and C. J. Schofield, J Med Chem, 2008, 51, 7053-7056. Sakurai, M., Rose, N., Schultz, L., Quinn, A., Jadhav, A., Ng, S., Oppermann, U., Schofield, C.J. and Simeonov, A. Mol BioSystems 2009, in press. S. Michael, D. Auld, C. Klumpp, A. Jadhav, W. Zheng, N. Thorne, C. Austin, J. Inglese and A. Simeonov, Assay Drug Dev Technol, 2008, 6, 637-657. Assay Provider: Structural Genomics Consortium [SGC] Screening Center PI: Austin, C.P. Screening Center: NIH Chemical Genomics Center [NCGC]
Reagents and Controls: Ferrous ammonium sulfate, (+)-sodium L-ascorbate, beta-nicotinamide adenine dinucleotide hydrate (NAD+), Tween-20, formaldehyde dehydrogenase from P. putida (FDH), and disodium 2-oxoglutarate were from Sigma (St. Louis, MO). Black solid-bottom 384-well or 1,536-well assay plates were from Greiner Bio-One (Monroe, NC). Enzyme was supplied by Prof. Udo Oppermann, SGC-Oxford. […] The trimethylated histone peptide substrate ARK(me3)STGGK was synthesized and HPLC-purified by the Tufts University Core Facility (Boston, MA). Substrate solution (Sakurai 2009) contained 50 uM ARK(me3)STGGK, 0.00025 U/uL FDH, 50 uM 2-oxoglutarate, 250 uM NAD+, 1 mM ascorbate, and 10 uM ferrous ammonium sulfate. Controls and plate map: Buffer (150 mM HEPES pH 7.5 containing 0.01% Tween-20) in columns 3 and 4 as negative control (no enzyme) and 100 nM JMJD2E final concentration in columns 1,2, and 5-48. Assay Steps: Enzyme and buffer solutions (3 uL) were dispensed into a 1,536-well Greiner black solid-bottom assay plate. The library compounds (23 nL) were transferred using a Kalypsys pintool equipped with 1,536-pin array. The plate was incubated at room temperature (15 min), and then a 1 uL aliquot of substrate solution was added to initiate the reaction. The plate was transferred to ViewLux imager where an initial reading using standard UV optics (Ex 340 nm, Em 450 nm) was obtained. The plate was then removed from the reader, incubated for 30 minutes at room temperature, and returned to the reader for a second fluorescence reading. A fully automated robotic screening system (Kalypsys Inc, San diego, CA) was used to perform the above steps as described previously (Michael 2008). Compound plates containing DMSO as a vehicle-only control were included at regular interval throughout the screen to monitor any systematic trend in the assay signal associated with reagent dispenser variation or decreases in enzyme specific activity. For activity calculations, percent values were computed as the difference in fluorescence intensity between last and first time points. […]
Background: qHTS replaces the single test concentration by a dilution series.
Consider `Cc1ccc(N2C(=O)CC(Sc3ncn[nH]3)C2=O)cc1` (stereo unspecified), for which the Potency is 5.01 µM (active).

Regarding `Oc1c(CN2CCCC2)cc(COCc2ccccc2)c2cccnc12`, the Potency was 5.01 µM (active).

As to `Nc1ccc(Nc2cc(O)c3ncccc3c2)cc1`, the Potency is 28.2 µM (active).

With `O=C1CC(Sc2ncn[nH]2)C(=O)N1c1ccccc1` (stereo unspecified), the Potency is 7.08 µM (active).

On to `Oc1ccc(/C=C/c2c(F)cccc2F)c2cccnc12`, for which the Potency is 9.13 µM (active).

With `Oc1cccc2cc(-c3ccncc3)cnc12`, the Potency was 18.2 µM (active).
